Compounds without any hit were thinned out: in the full panel of roughly 83,000, 20% have a hit.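 Single-concentration screen, 48 h exposure, 96-well plates. Endpoint: percent growth. Below 10 = active.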 Unmarked numbers belong to inactive results. Active and inactive are the calls of the source.

Common to all, as to experiment: NCI-60 one-dose screen, 48 h (100 = growth as untreated, 0 = no growth, -100 = all killed)
Holding throughout (conditions): 10 µM unless noted

The test system of experiment [1] is HCT-15 colon.
Experiment [2] deals with HT29 colon.
The subject of experiment [3] is SNB-75 CNS.
Experiment [4] concerns SNB-19 CNS.
Experiment [5] relates to U251 CNS.
Experiment [6] relates to PC-3 prostate.
Experiment [7] concerns SK-MEL-5 melanoma.
The subject of experiment [8] is UACC-62 melanoma.
Experiment [9] relates to LOX IMVI melanoma.
For experiment [10], the system named is SK-MEL-28 melanoma.
In experiment [11] the test system is SK-MEL-2 melanoma.
The subject of experiment [12] is EKVX NSCLC.
The test system of experiment [13] is SN12C renal.
The subject of experiment [14] is UO-31 renal.
Experiment [15] deals with TK-10 renal.
Experiment [16] concerns ACHN renal.
The test system of experiment [17] is CAKI-1 renal.
The subject of experiment [18] is A498 renal.
Experiment [19] deals with MOLT-4 leukemia.
Experiment [20] has as its system CCRF-CEM leukemia.

Take `O=C(CN1C(=O)S/C(=C\C(Cl)=C\c2ccccc2)C1=O)NCCc1ccc(O)cc1`: the growth was 0.727% (active) in experiment [1]; 16.6% in experiment [2]; 22% in [3]; 34.3% in experiment [4]; 19.3% in experiment [5]; 24.7% in experiment [6]. Besides, the growth in experiment [7] was 46%; in [8] it was 8.67% (active); in experiment [9], -51.5% (active); in [10] it was 20.7%; in experiment [11] it was 6.1% (active); in experiment [12], 44.4%. For the same molecule, the growth was 16% in experiment [13]; -50.7% (active) in experiment [14]; 24.1% in [15]; -69.3% (active) in experiment [16]; 39.3% in experiment [17]; 94.2% in experiment [18]. Further, in experiment [19], the growth was 5.15% (active).

Turning to `CC(=O)Oc1ccc(C)cc1C`, the growth in experiment [1] is 100%; in experiment [2] it was 105%; in [3] it was 70.3%; in experiment [4], 103%; in [5], 103%; in experiment [6], 97%. The growth in experiment [7] is 108%; in [8], 105%; in experiment [9], 97.1%; in [10] it was 107%; in experiment [11], 99.7%; in experiment [12], 112%. Further, the growth in [13] was 102%; in experiment [14], 85.7%; in [15], 102%; in experiment [16], 101%; in experiment [17], 101%; in experiment [20], 102%. Besides, the growth in [19] was 106%.

Take `COc1cc(-c2cncn2-c2ccc(-c3nc4ccc(F)cc4s3)cc2)ccc1F`: the growth in experiment [1] is 30.5%; in experiment [2], 30.8%; in [3] it was 127%; in experiment [4] it was 86.7%; in experiment [5] it was 83%; in [6] it was 107%. The growth in [7] is 68.7%; in [8], 84.8%; in experiment [9], 86.7%; in experiment [10] it was 95.9%; in experiment [11], 37.7%; in [12] it was 95.8%. The growth was 94.7% in experiment [13]; 71.9% in experiment [14]; 92.1% in experiment [15]; 3.23% (active) in experiment [16]; 25.7% in experiment [17]; 74.5% in experiment [18]. Moreover, the growth in experiment [19] is 63.6%.

In the case of `O=S(=O)(Nc1ccc(Cl)c(C(F)(F)F)c1)c1ccc(-c2cnc(C3CC3)o2)cc1`, the growth was 22.5% in [1]; 5.34% (active) in experiment [2]; -2.82% (active) in experiment [3]; 18.3% in [4]; 4.81% (active) in experiment [5]; 4.35% (active) in [6]. The growth was 18.6% in experiment [7]; -10.2% (active) in experiment [8]; 32.9% in experiment [9]; 19.4% in experiment [10]; 5.31% (active) in [11]; 31.5% in experiment [12]. Further, the growth in experiment [13] was 10.7%; in experiment [14], 35.5%; in experiment [15], 3.01% (active); in experiment [16], 34.6%; in [17], 35.6%; in experiment [18], -8.08% (active). Also, the growth in experiment [19] is 5.21% (active).

`CN1CCN(c2cc(Nc3cc(C4CC4)[nH]n3)nc(Nc3ccc(CC(=O)NCc4cccc(F)c4)cc3)n2)CC1`: the growth in experiment [1] was 56.5%; in experiment [2], 8.1% (active); in [3], -56% (active); in experiment [4], 40%; in [5], 26%; in experiment [6], 47.4%. Also, the growth in experiment [7] is 68.6%; in [8] it was 32.7%; in [9], -28.4% (active); in experiment [10] it was 25.8%; in experiment [11] it was 48.9%; in [12], 50.3%. Moreover, the growth in experiment [13] was 23.5%; in experiment [14], 36.8%; in [16], 45.9%; in experiment [17] it was 5.36% (active); in [18] it was -28.7% (active); in experiment [19], 16%.

On to `COc1ccc(-c2ccc(=O)oc2-c2cc(OC)c(OC)c(OC)c2)cc1O`, for which the growth was 12.1% in [1]; -24% (active) in [2]; 38.8% in [3]; 25.3% in experiment [4]; 19.8% in [5]; 36.9% in experiment [6]. Moreover, the growth in [7] is -55.5% (active); in experiment [8] it was 34.7%; in experiment [9], 17.8%; in experiment [10] it was 47.4%; in experiment [11], 39.6%; in experiment [12], 30.9%. The growth in experiment [13] is 25.7%; in experiment [14] it was 32.4%; in experiment [16], 38.9%; in experiment [17], -15.8% (active); in experiment [18], -39.7% (active); in experiment [20], 7.05% (active). Further, the growth in experiment [19] is 2.3% (active).

Consider `COc1ccc(C2=C(Nc3ccc(C(=O)Nc4ccccc4)cc3)C(=O)N(C)C2=O)cc1`, for which the growth was 89.1% in [1]; 84% in [2]; 88.9% in experiment [3]; 95.3% in [4]; 95.4% in experiment [5]; 80.7% in experiment [6]. Besides, the growth in experiment [7] is 96.2%; in experiment [8], 92.3%; in experiment [9], 84.6%; in experiment [10] it was 111%; in experiment [11], 85.1%; in experiment [12], 96.8%. The growth in [13] is 99.2%; in [14], 71.8%; in [16], 89.9%; in experiment [17], 80.9%; in experiment [18], 116%; in experiment [20], 85.4%. The growth in experiment [19] was 76.7%.

The record behind these values is PubChem BioAssay (NCI).
